Measurements: PubChem BioAssay (NCI)
This is part of a sample that, as a whole, favours compounds with a hit. Of some 79,000 tested, about 15% had one in any assay. A number with no mark means an inactive call. Active and inactive are the calls of the source. No stated cut-off is given here; in the data, active means growth inhibition above about 70%; inactive means the rest. Where a SMILES comes first, the peptide text is derived from it. The star is where a group is joined. Boc = CC(C)(C)OC(=O)*

How the values were obtained:
[1] = NCI Yeast Anticancer Drug Screen. Data for the rad50 strain (AID 155);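 further: 0% = growth of vehicle-only cultures of the same strain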; conditions: S. cerevisiae rad50 strain growth inhibition; at 50.0 µM; active compounds read high
Summary of the method: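 Genetically altered yeast (DNA repair pathway); compound treatment; growth inhibition vs vehicle ctrl.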

[2] = NCI Yeast Anticancer Drug Screen. Data for the mec2-1 strain (AID 157); conditions: S. cerevisiae mec2-1 strain, at 50.0 µM, active compounds read high
Summary of the method: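 Using mec2-1 yeast: add compound, measure growth, express inhibition versus vehicle-treated cultures.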

[3] = NCI Yeast Anticancer Drug Screen. Data for the sgs1 mgt1 strain (AID 161);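 further: 0% = growth of cultures given vehicle only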; conditions: S. cerevisiae sgs1 mgt1 strain, at 50.0 µM, active compounds read high
Summary of the method: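 This yeast growth screen uses a strain with defined DNA-repair lesions; compound-treated growth is compared with vehicle-treated growth.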

[4] = NCI Yeast Anticancer Drug Screen. Data for the cln2 rad14 strain (AID 165);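 further: 0% = growth equal to vehicle treated cultures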; conditions: S. cerevisiae cln2 rad14 strain, at 50.0 µM, active compounds read high
Summary of the method: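 Yeast strain cln2 rad14, bearing defects in cell cycle control and DNA repair, serves as the test system; values reflect growth inhibition compared with vehicle.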

[5] = NCI Yeast Anticancer Drug Screen. Data for the bub3 strain (AID 167); conditions: S. cerevisiae bub3 mutant strain, at 50.0 µM, active compounds read high
Summary of the method: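 Yeast carrying a defined mutation is treated with each compound, and growth is compared with that of vehicle-exposed cells to give inhibition.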

[6] = NCI Yeast Anticancer Drug Screen. Data for the mlh1 rad18 strain (AID 175); conditions: S. cerevisiae mlh1 rad18 strain growth inhibition; at 50.0 µM; active compounds read high
Summary of the method: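 Steps: expose repair-defective yeast to compound; measure growth; express inhibition against vehicle-treated controls.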

Row | SMILES | growth inhibition [1] | growth inhibition [2] | growth inhibition [3] | growth inhibition [4] | growth inhibition [5] | growth inhibition [6]
1 | C/C(=C\c1ccccc1)c1ccccc1 | -47.8% | 1.9% | -3.75% | -30.4% | 2.1% | 8.45%
2 | FC(F)(F)C1(C(F)(F)F)OI2(Br)(OC(C(F)(F)F)(C(F)(F)F)c3ccccc32)c2ccccc21 | -6.05% | -0.25% | -11.2% | 21.2% | -5.3% | 27.1%
3 | O=S(=O)([N-]c1nc2ccccc2nc1-[n+]1ccccc1)c1ccccc1 | 14% | -0.2% | 14.7% | -7.25% | -2.2% | -22.6%
4 | CC(C)(/C=N\O)NO | -14.8% | -20.4% | 0.4% | 13.6% | -9.05% | -0.9%
5 | CC(Oc1cc2oc(=O)cc(-c3ccccc3)c2cc1Cl)C(=O)O (stereo unspecified) | -13.6% | 9.45% | 7.05% | 14.7% | -9.35% | -7.1%
6 | CN(C)c1ccc(C=C2c3ccccc3-c3ccccc32)cc1 | -10.8% | -1.35% | 7.75% | -80.9% | 0.9% | 9.1%
7 | Cc1ccc(S(=O)(=O)/C=C/c2ccccc2)cc1 | 8.15% | 6.2% | 1.8% | -10.3% | -2.45% | -10.2%
8 | Cc1cccc(N=Nc2ccc(N=Nc3c(O)ccc4ccccc34)cc2C)c1 | -3.5% | 2.85% | 16.4% | 0.65% | 17.3% | 11.2%
9 | Cc1ccccc1NC(=O)CSc1nnc(-c2ccc(N=Cc3ccc(Cl)cc3)cc2)o1 | -13.6% | -30.9% | 1.9% | -4.75% | -30% | -17.8%
10 | OC(c1ccccc1)(c1c2ccccc2cc2ccccc12)C1CCC1 (stereo unspecified) | 16.8% | 20.1% | 0.9% | 9.75% | 13% | -5.65%
11 | COc1ccc(CNc2ccccc2)cc1 | -2% | 11.8% | 3.65% | 10.6% | -4.05% | -9.4%
12 | FCCCCSc1ncnc2nc[nH]c12 | -25.3% | -15.2% | -24.7% | -33.4% | -11.5% | -17.2%
13 | CCCCCCCC1CC(OCC)OC(CCCCCCC)O1 (stereo unspecified) | -1.8% | -15.1% | -6.95% | -8.2% | -2.25% | -18.4%
14 | CC(NC(=O)C(CSCc1ccccc1)NC(=O)OCc1ccccc1)C(=O)OCc1ccccc1 (stereo unspecified) | -38% | -9.7% | -11.2% | 24.4% | -3.05% | 10.8%
15 | Cc1[nH]c(=O)c2ccccc2c1O | 10.6% | -8.15% | -3.7% | 6.35% | -17.2% | -1.35%
16 | C=C(Cl)CSc1ncnc2nc[nH]c12 | 34.5% | 22.9% | 18.2% | 8.05% | 30.6% | 36.4%
17 | COc1cc(-c2cc(O)c(-c3ccc4ccccc4n3)c(=O)[nH]2)cc(OC)c1OC | 6.75% | 14.6% | 1.6% | 11.8% | -27.1% | 23.4%
18 | CCC[CH2][Sn]([C]#[C][Sn]([CH2]CCC)([CH2]CCC)[CH2]CCC)([CH2]CCC)[CH2]CCC | 99.6% (active) | 98.8% (active) | 99.5% (active) | 99.2% (active) | 99.3% (active) | 99.4% (active)
19 | O=C(O)c1c(Br)c(Br)c(Br)c(Br)c1C(=O)Nc1ccc(Cl)cc1C(F)(F)F | 1.35% | 10.1% | 11.1% | -6.55% | 0.3% | 13.3%
20 | CCOC(=O)C(Cc1c[nH]c2ccccc12)NC(C)=O (stereo unspecified) | 22.2% | 28.6% | 23.6% | -9.9% | 41.9% | 19.2%
21 | Nc1nc(N)c(CCCCc2ccc([N+](=O)[O-])cc2)c(N)n1 | -1.05% | 21.1% | 24.1% | -9.95% | -1.4% | -21.3%

Row | SMILES | growth inhibition [1] | growth inhibition [2] | growth inhibition [3] | growth inhibition [4] | growth inhibition [5] | growth inhibition [6]
22 | CC(=O)Nc1ccc2c(=O)cc[nH]c2n1 | 13.7% | 2.9% | 2.4% | 1.9% | -2.95% | 31.2%
23 | O=C(O)CCNc1cccs1 | -19.6% | -1.75% | -26.5% | -63.8% | -4.85% | -19.9%
24 | Cc1cccc(F)c1C | 24.9% | -14.5% | 4.9% | 6.1% | 3.2% | 7.25%
25 | O=C1CCCC2OC2[C@H]2CCCCCC[C@@H]12 (stereo partly specified) | 2.5% | 0.9% | 4.8% | 3.15% | -2.35% | 7.85%
26 | Fc1ccc(C(Nc2nncs2)Nc2nncs2)c(F)c1 | -0.8% | -13.8% | 12.6% | -44.1% | -35.8% | 9.7%
27 | CC(C)CCCC(C)[C@H]1CC[C@H]2[C@@H]3CC[C@H]4C[C@@H](CCC=C(c5cc(Cl)c(O)c(C(=O)OC(C)C)c5)c5cc(Cl)c(O)c(C(=O)OC(C)C)c5)CC[C@]4(C)[C@H]3CC[C@]12C (stereo partly specified) | 17.7% | 9.05% | 23.1% | 18.7% | 11.5% | -32.5%
28 | CCCCCCCCCC(=O)N/N=C/c1cccnc1 | 88.2% (active) | 87% (active) | 95.9% (active) | 26.2% | 71.1% (active) | 91.3% (active)
29 | CN1CCC(O)(/C=C\C2(O)CCN(C)CC2)CC1 | -10.9% | 21.7% | 20.1% | -3.95% | 3.65% | -22.1%
30 | O=C1C2CCCC3CCCC(C(=O)N1NC1CCCCC1)C32 (stereo unspecified) | 39.4% | 28.6% | 27.9% | 29.7% | 53.4% | 49%
31 | CC1=C(O)C(=O)C(C2=C(O)C(=O)C(C)=C(O)C2=O)=C(O)C1=O | 5.3% | -12.4% | 24.4% | 10% | 5.8% | 12.6%
32 | O=c1ccn(C2OC(CF)C(O)C2O)c(=O)[nH]1 (stereo unspecified) | 1.8% | -2.85% | -1.4% | 9.05% | 0.7% | -9.9%
33 | O=C(CCCC(=O)NNC(=O)Nc1cccc(Cl)c1)NNC(=O)Nc1cccc(Cl)c1 | -13.2% | -2.2% | -10.9% | -12.9% | -1.7% | -10.6%
34 | CC(C)C(NC(=O)OC(C)(C)C)C(=O)N1CCCC1C(=O)O (stereo not drawn) (Boc-Val-Pro-OH; configuration not given here) | 11.8% | -1.5% | 18% | 3.3% | 2.3% | 5.65%
35 | CCNC1CC(C(C)(C)NCC)CC=C1C (stereo unspecified) | -31.4% | -25.2% | -38.7% | -15.4% | -46.9% | -55.2%
36 | CC(Nc1ccc(Cl)c(Cl)c1)C1CCOC1=O (stereo unspecified) | 85.5% (active) | 97% (active) | 94.8% (active) | 80% (active) | 94.8% (active) | 95.5% (active)
37 | COc1ccc(S(=O)(=O)N(C)c2ccccc2)cc1 | 2.9% | -56.8% | -20.6% | 13.3% | 19.1% | 3.5%
38 | C=CCOC(=O)c1ccco1 | 5.6% | -6.3% | 2.35% | -1.4% | 0.45% | 2.05%
39 | c1ccc2cc3c(cc2c1)Cn1c-3nc2ccccc21 | 19.4% | -8.7% | 13.2% | 6.55% | 11.4% | 27.8%
40 | NCCC1([N+](=O)[O-])CCNCC1 | 1.9% | -7.2% | -6.15% | -14.7% | -5.3% | 14.6%
41 | COc1ccc(/C(C#N)=C/c2ccc(N(C)CCC#N)cc2)cc1 | 28.2% | -24.1% | 24.2% | -8.75% | 15.2% | 24.5%
